# Epigenetic derep: regulators of epigenetic silencing causing reporter derepression in mouse cells. murine LDR cells, GFP reporter derepression, 30 h. Potency, µM (top dose mostly 53.9 µM), for inactives: at the top dose GFP activation, actives largely listed as activators. 0.2% of 280,000 active; active = well fitted activation curve with a large enough effect; inconclusive = small, poorly fitted or top-dose-only effect; note: potency is the fitted concentration of half-maximal effect; % of control where 0% means no effect; nearly all actives have a fitted effect of over 60% in size
#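 Murine LDR cells carrying a silenced, genomically integrated CMV-driven GFP reporter were exposed to compound for 30 hours at 37 C. After PBS washes, GFP-positive cells (20–120 um objects) were counted by laser-scanning microplate cytometry.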
# ClpP mod: qHTS Assay for Activators of ClpP. Potency, µM (highest dose often 57.5 µM), for the others: top-dose activity change, negative = active. 1.9% of 340,000 active. ATP-dependent Clp protease proteolytic subunit (Bacillus subtilis (strain 168)), P80244. purified B. subtilis ClpP, FRET peptide cleavage, 20 min; active = well fitted falling curve with a large enough effect; inconclusive = small, poorly fitted or top-dose-only effect; inactive = no such curve, though single readings can be large or run the other way; note: potency is the fitted concentration of half-maximal effect; the source files actives as falling curves though it sought activators and does not explain the sign; nearly all actives have a fitted effect of over 65% in size
#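 ClpP 10 microg/mL final, pH 8 Tris/KCl buffer with BSA, glycerol, Tween-20; compound pinned in; FRET-FV substrate; RT 20 min; Ex320/Em430; ΔFRET vs ADEP 5.8 microM, DMSO, no enzyme.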
# PINK1 modulator: PINK1 expression modulation | PINK1 immunofluorescence, high-content cytometry, 24 h | Potency, µM (titrated, usually from 76.6 µM), for inactives: at the top dose activation (PINK1 increase), hits mostly activators | 0.2% of 410,000 active | AID 624263; active = well fitted activation curve with a large enough effect; inconclusive = small, poorly fitted or top-dose-only effect; cell line not stated here; note: potency is the fitted concentration of half-maximal effect; % of control where 0% means no effect; nearly all actives have a fitted effect of over 65% in size
#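 Fluorescence from anti-PINK1 antibody, together with nuclear and cell stains, was scanned on a laser-scanning cytometer. Before staining, stable-line cells were incubated 24 hours with compounds at 5 concentrations; primary antibody 12 h at 10 degrees C.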
# Menin MLL FP FL: menin-MLL binding inhibition, fluorescein peptide | Fluorescence polarization, fluorescein-MLL peptide displacement from menin | FP activity change, % at 61.4 µM | 290,000 tested, under 10 active | AID 1766; active = well fitted curve in the direction sought with a large enough effect in the polarisation, not every such curve was filed as active; inconclusive = small, poorly fitted or top-dose-only effect, or effect the other way, or a change in a side signal; inactive = no such curve, though single readings can be large or run the other way; the % refers to the polarisation; note: % of control where 0% means no effect
# Menin MLL FP TR: displaces Texas Red mutant MLL peptide from human menin; O00255; Potency, µM (highest dose often 61.6 µM), inactives show at the highest dose FP activity change, negative = inhibition, hits mostly inhibitors; Menin + Texas Red MLL mutant peptide, fluorescence polarization; 0.23% of 270,000 active; active = well fitted inhibition curve with a large enough effect in the polarisation, with a control signal flat, not every such curve was filed as active; inconclusive = small, poorly fitted or top-dose-only effect, or effect the other way, or a change in a side signal; inactive = no such curve, though single readings can be large or run the other way; the % refers to the polarisation; note: potency is the fitted concentration of half-maximal effect; % of control where 0% means no effect
# MLL CXXC-DNA inh: blocks binding of human MLL CXXC domain to DNA. 0.037% of 290,000 active. Q03164. MLL-CXXC / FITC-HOXA9 DNA fluorescence polarization. AID 2662. Potency, µM (highest dose often 115 µM), for the others: at the highest dose activity change, negative = inhibition, usual class: inhibitors; active = well fitted inhibition curve with a large enough effect in the polarisation, with a control signal flat, not every such curve was filed as active; inconclusive = small, poorly fitted or top-dose-only effect, or effect the other way, or a change in a side signal; inactive = no such curve, though single readings can be large or run the other way; the % refers to the polarisation; note: potency is the fitted concentration of half-maximal effect
# Target sequence (Q03164 whole entry, looked up, the tested form may be a part): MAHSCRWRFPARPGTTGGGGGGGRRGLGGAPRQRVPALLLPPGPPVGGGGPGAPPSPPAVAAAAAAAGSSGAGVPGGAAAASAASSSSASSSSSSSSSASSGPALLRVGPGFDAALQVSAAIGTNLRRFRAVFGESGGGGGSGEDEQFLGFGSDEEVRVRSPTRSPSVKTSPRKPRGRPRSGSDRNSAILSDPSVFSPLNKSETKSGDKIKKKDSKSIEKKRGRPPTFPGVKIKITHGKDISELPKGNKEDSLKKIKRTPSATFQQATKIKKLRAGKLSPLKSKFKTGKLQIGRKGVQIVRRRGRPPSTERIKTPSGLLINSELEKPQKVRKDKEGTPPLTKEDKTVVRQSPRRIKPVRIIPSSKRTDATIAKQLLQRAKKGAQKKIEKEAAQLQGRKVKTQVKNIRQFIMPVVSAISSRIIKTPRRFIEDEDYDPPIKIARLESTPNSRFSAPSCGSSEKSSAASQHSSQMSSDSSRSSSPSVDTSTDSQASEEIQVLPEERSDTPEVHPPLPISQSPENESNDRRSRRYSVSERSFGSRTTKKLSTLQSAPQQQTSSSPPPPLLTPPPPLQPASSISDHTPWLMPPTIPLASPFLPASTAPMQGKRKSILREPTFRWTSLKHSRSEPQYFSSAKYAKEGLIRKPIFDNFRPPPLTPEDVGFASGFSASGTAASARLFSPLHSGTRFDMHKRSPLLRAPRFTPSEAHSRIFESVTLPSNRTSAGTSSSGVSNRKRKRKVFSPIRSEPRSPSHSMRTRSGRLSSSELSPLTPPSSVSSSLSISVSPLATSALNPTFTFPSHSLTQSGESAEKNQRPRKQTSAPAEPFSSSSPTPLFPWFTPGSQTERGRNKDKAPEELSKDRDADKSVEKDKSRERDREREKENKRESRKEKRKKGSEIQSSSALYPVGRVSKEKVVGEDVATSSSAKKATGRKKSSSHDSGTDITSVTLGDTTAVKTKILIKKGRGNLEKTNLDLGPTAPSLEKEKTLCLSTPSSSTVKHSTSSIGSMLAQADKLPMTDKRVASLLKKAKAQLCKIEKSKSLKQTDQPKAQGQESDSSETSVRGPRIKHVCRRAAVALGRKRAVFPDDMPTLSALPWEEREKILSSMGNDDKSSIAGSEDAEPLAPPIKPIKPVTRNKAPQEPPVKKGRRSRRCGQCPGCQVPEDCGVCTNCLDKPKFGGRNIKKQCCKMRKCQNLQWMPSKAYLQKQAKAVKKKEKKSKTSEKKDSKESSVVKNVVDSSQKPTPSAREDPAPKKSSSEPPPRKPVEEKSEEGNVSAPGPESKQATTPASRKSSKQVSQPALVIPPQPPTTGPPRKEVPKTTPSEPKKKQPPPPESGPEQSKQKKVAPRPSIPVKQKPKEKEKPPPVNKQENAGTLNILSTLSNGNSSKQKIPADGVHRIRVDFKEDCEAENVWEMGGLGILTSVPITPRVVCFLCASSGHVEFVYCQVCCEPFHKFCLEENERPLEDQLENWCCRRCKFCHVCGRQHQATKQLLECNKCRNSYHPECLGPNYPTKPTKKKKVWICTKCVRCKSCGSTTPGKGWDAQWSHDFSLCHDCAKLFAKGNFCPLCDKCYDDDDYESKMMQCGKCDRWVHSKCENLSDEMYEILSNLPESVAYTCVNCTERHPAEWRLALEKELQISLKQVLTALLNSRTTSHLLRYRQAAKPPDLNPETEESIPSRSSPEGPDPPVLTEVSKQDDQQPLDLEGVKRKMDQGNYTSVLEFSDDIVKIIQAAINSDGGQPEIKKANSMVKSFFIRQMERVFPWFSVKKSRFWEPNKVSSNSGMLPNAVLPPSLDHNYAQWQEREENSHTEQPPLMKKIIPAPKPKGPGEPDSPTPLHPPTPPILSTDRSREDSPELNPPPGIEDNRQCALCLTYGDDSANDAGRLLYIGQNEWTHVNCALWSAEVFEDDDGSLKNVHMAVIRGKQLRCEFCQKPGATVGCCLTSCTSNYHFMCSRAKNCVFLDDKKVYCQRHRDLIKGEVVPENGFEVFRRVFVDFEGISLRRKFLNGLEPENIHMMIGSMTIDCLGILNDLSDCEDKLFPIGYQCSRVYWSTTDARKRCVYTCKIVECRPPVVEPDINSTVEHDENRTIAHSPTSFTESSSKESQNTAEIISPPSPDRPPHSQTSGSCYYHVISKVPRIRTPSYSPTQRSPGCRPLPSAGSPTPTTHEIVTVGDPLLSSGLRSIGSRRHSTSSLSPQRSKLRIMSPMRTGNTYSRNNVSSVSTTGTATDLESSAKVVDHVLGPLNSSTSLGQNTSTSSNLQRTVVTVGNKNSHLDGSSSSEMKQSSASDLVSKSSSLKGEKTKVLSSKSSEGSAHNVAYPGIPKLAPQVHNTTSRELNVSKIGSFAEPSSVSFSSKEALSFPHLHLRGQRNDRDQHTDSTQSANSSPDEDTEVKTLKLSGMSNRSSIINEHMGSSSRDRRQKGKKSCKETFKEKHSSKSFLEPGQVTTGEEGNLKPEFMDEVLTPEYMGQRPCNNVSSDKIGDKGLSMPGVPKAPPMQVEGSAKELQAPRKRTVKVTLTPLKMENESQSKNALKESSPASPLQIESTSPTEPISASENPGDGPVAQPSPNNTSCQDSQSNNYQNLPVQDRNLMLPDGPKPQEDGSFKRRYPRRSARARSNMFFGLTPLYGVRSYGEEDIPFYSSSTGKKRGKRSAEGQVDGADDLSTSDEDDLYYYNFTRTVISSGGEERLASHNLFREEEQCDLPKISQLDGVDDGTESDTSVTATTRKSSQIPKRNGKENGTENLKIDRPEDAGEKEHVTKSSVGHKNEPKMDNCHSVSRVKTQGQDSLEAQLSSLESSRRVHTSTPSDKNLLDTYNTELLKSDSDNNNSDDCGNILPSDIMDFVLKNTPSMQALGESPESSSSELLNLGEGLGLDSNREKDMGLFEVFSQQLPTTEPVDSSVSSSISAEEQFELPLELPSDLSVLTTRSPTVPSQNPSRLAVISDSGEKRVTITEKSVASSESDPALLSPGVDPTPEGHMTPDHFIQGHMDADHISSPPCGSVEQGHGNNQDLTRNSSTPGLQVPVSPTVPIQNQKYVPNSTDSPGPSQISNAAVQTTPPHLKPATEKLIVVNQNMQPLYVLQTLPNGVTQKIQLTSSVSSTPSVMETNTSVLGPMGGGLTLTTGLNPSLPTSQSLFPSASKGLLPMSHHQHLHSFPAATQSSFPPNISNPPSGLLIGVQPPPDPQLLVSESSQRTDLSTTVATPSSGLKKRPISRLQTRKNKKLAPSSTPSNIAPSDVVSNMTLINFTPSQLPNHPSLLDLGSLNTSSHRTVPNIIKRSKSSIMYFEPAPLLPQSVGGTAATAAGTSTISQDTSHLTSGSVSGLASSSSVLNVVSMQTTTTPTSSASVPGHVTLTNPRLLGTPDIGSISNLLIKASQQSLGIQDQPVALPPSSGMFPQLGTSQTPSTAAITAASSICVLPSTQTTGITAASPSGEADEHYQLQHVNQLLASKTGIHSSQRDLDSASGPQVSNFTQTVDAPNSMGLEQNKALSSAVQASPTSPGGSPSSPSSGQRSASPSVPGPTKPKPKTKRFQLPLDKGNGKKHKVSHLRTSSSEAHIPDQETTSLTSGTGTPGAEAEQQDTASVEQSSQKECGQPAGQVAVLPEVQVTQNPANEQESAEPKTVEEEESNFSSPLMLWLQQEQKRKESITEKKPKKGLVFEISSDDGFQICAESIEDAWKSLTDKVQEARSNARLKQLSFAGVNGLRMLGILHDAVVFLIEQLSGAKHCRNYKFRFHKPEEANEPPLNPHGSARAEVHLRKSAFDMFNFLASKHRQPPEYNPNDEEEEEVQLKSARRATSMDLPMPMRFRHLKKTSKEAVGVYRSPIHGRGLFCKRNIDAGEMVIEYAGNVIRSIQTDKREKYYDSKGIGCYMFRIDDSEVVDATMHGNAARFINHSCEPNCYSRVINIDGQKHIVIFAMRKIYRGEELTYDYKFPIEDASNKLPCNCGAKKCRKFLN
#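 Steps: dispense CXXC domain solution (7 uM) → pin compounds or unlabeled HOX-A9 DNA control → 5 min ambient → add FLSN-HOX-A9 solution (50 nM) → spin → 30 min ambient → fluorescence polarization. Tris pH 7.5/NaCl/DTT/BSA buffer.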
# * marks the source's active call; other numbers are inactive results; ? = inconclusive; nt = no result shown; [ ] = dose if it differs, or a comment. Compounds with a hit are over-represented: about 1.9% of the library has one in this group of screens.
SMILES,Epigenetic derep,ClpP mod,PINK1 modulator,Menin MLL FP FL,Menin MLL FP TR,MLL CXXC-DNA inh
N#Cc1c(NC2CCCCC2)nc(-c2ccco2)c2c1CCCC2,0.0%,7.08µM*,7.5%,4.4,1.0%,-1.1%
O=S(=O)(Nc1ccc(-c2cn3ccccc3n2)cc1)c1ccccc1,1.2%,-28.3%,1.7%,2.9,nt,5.6%
Nc1ccccc1C(=O)NCc1ccc(F)cc1,0.0%,4.7%,-2.2%,5.7,-10.1%,-15.2%
C=CCC[C@@H](Cc1ccc(F)cc1)C(=O)O[C@H](CNC(=O)[C@@H](CC=C)CC(=O)N[C@H](CO)Cc1ccccc1)c1ccccc1,nt,1.6%,4.2%,nt,nt,nt
COc1ccc2oc(C(=O)NCCc3ccccc3)c(C)c2c1,nt,nt,1.0%,nt,nt,nt
Cc1cnc(-n2ncc(C(=O)NCc3ccccn3)c2C2CC2)nc1-c1cccs1,nt,nt,2.2%,nt,nt,nt
NC1=NC(=Nc2cccc(S(N)(=O)=O)c2)c2ccccc21,0.0%,-1.0%,-0.6%,1.6,nt,-0.1%
CSc1nc2nc(C(F)(F)F)cc(-c3ccccc3)n2n1,-0.1%,31.6µM*,0.8%,0.5,-1.3%,17.3%
COC(=O)c1c(S(N)(=O)=O)c2ccccc2n1C,3.8%,28.2µM*,1.2%,2.4,1.0%,-3.8%
COC(=O)Cc1c(C)c2ccc(OCC(=O)N3CCCC3)c(C)c2oc1=O,nt,?,-0.7%,nt,nt,-0.4%
O=C(Cc1ccccc1)NCCCNC(=O)Cc1ccccc1,nt,28.2µM*,-5.8%,nt,nt,nt
Cc1[nH]nc2c1C(c1ccc(N(C)C)cc1)C1=C(CC(C)(C)CC1=O)N2 (stereo unspecified),0.1%,nt,-0.7%,-0.1,-0.5%,10.1%
O=C(Nc1ccccn1)c1ccc(Br)c(S(=O)(=O)N2CCCC2)c1,nt,-0.3%,4.6%,1.4,15.2%,-2.9%
Cc1ccc(C=C2C(=O)c3ccccc3C2=O)o1,0.0%,1.3%,6.8%,8.4,24.4%,0.2%
CO/N=C/C(C#N)c1ncc(C(F)(F)F)cc1Cl (stereo unspecified),2.1%,-7.3%,12.6µM*,6.7,-13.1%,-4.5%
COc1cc(C2Nc3ccccc3C(=O)N2c2ccc(Cl)cc2)c(Cl)cc1OCC(=O)O (stereo unspecified),-7.9%,28.2µM*,-0.8%,-0.3,5.7%,7.8%
O=C(NCC1CCCO1)C(c1cccs1)N(Cc1ccccc1Cl)C(=O)c1ccc(-c2ccccc2)[nH]1 (stereo unspecified),0.0%,31.6µM*,3.0%,2.7,-6.6%,6.4%
CN1CCN(C(=O)Nc2cccc3ccccc23)CC1,0.0%,15.8µM*,6.0%[38.3 µM],3.4,-0.3%,4.5%
CC(=O)NCC1CCCN(C(=O)c2ccc(OC3CCN(Cc4ccccn4)CC3)cc2)C1 (stereo unspecified),nt,-0.7%,-0.6%,nt,nt,13.1%
CCOc1ccc2[nH]c(=O)c(CN(CCOC)C(=O)N3CCOCC3)cc2c1,0.0%,28.2µM*,1.0%,0.5,-15.4%,-0.7%
CCN(CC)c1ccc2cc(-c3nnc(-c4cccc(Cl)c4)o3)c(=O)oc2c1,?,28.2µM*,18.1%,nt,nt,nt
N#Cc1nc(-c2ccc(OCc3ccccc3)cc2)oc1N1CCOCC1,2.0%,28.2µM*,?,1.9,-21.4%,1.1%
CCOC(=O)CCc1c(C)c2ccc(OCC(=O)N3CCOCC3)c(C)c2oc1=O,nt,10µM*,-0.2%,-3.2,-11.6%,16.4%
CCOc1cc(C2Nc3ccccc3C(=O)N2c2ccccc2)c(Br)cc1OCC(=O)O (stereo unspecified),3.3%,?,0.5%,-0.3,-2.0%,3.9%
N#Cc1c(N)n(CCCN2CCOCC2)c2nc3ccccc3nc12,0.0%,4.47µM*,1.4%,5.7,-7.1%,-6.5%
SMILES,Epigenetic derep,ClpP mod,PINK1 modulator,Menin MLL FP FL,Menin MLL FP TR,MLL CXXC-DNA inh
COc1ccc(OC)c(CNC(=O)C2CCN(S(=O)(=O)c3cn(C)cn3)CC2)c1,-2.8%,2.5%,-0.3%,nt,nt,nt
CCCCCCC(=O)Nc1c2c(nc3ccccc13)N(C)CC2,0.0%,28.2µM*,-1.5%,-0.9,2.1%,3.0%
COc1cccc(-c2ccc3ncnc(N4CCN(C)CC4)c3c2)c1,nt,nt,0.2%,-9.7,-19.5%,nt
Cc1ccc([N+](=O)[O-])c(NC2OC(CO)C(O)C2O)c1 (stereo unspecified),0.9%,-4.8%,2.6%,-3.2,2.7%,4.5%
COCC(=O)Nc1cc(C(=O)N2CCCC2c2nccs2)c2c(c1)nc(-c1ccncc1)n2C (stereo unspecified),nt,nt,1.3%,nt,nt,nt
Cc1ccc2c(CC(=O)N(C)c3c(N)n(Cc4ccccc4)c(=O)[nH]c3=O)coc2c1,nt,25.1µM*,-2.1%,nt,nt,nt
Cn1c2ccccc2c2ncn(CCCN3CCOCC3)c(=O)c21,-2.1%,25.1µM*,-1.8%,3.4,6.3%,4.4%
CCCNC(=O)c1c2c(nc3ccccc13)C(=O)N(C1CCCCC1)C2,2.9%,?,1.2%,nt,nt,nt
CCS(=O)(=O)NCc1c(C)ncc2c1CCN(C(=O)c1csc(-c3cccs3)n1)C2,nt,nt,1.0%,nt,nt,nt
COC(=O)CSc1cc(SCC(=O)OC)c(C#N)c(SCC(=O)OC)c1,0.1%,-3.6%,7.4%,2.1,3.0%,4.3%
CSc1nnc(CCNC(=O)/C=C/c2cccc(F)c2)n1-c1ccc(F)cc1,nt,nt,0.0%,nt,nt,nt
Cc1cccc(C(=O)Nc2ccc(-c3nc4ccccc4s3)cc2Cl)c1,1.3%,25.1µM*,0.3%,nt,nt,nt
O=C(COc1ccccc1)N1c2ccccc2Sc2ccccc21,-1.5%,15.8µM*,8.2%,-2.0,-8.8%,5.9%
O=C(O)c1[nH]c2ccccc2c1NS(=O)(=O)Cc1ccccc1,-1.0%,28.2µM*,1.2%,3.8,?,3.7%
Cn1nc(-c2cccnc2)nc2c(=O)n(C)c(=O)nc1-2,nt,-1.9%,0.8%,nt,nt,nt
O=C(/C=C/c1ccc(O)c(O)c1)c1ccc(O)cc1O,nt,nt,nt,16.6,53.8%,nt
COc1ccc2[nH]c(C(=O)O)c(CCNC(C)=O)c2c1,-0.2%,8.91µM*,0.4%,3.8,8.5%,-10.9%
O=C(Cn1c(-c2cccs2)cc2ccccc21)N1CCN(c2ccc(F)cc2)CC1,2.5%,35.5µM*,-0.9%,nt,nt,nt
c1ccc(Sc2cccc3ccccc23)c(CNC2=NCCN2)c1,-0.9%,3.16µM*,-5.7%,-1.4,-22.3%,26.6%

# Assay outcomes (PubChem BioAssay)
